From PubChem BioAssay (NCATS)
Inconclusive results are not listed. Active and inactive are the calls of the source. Calls come from the whole dose curve; as a rule, active = well fitted cell-killing curve with a large enough effect; inconclusive = small, poorly fitted or top-dose-only effect, or effect the other way; inactive = flat fitted curve, though single readings scatter.

Key:
Test in all cases: Primary qHTS to identify gynecologic anti-cancer compounds using libraries of approved drugs and bioactive compounds (AID 1345084); note: nearly all actives have a fitted effect of over 55% in size
Conditions in all cases: Gynecologic cancer cell panel viability, ATPlite luminescence, 48 h; series mostly up to 57.5 µM
OV90 = tested on: OV90
Outline: (§1)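 Five-concentration response, 48 h; readout is ATP-driven luciferase luminescence.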

PA-1 = tested on: PA-1
Outline: as §1

SKOV3 = tested on: SKOV3
Outline: as §1

Tov-21-G = tested on: Tov-21-G
Outline: as §1

Tov112D = tested on: Tov112D
Outline: as §1

Measured: Potency

COc1cc(O)cc2c1C(=O)OC(C)C2 (stereo not given)
inactive: all assays above

CC(C)=CCC/C(C)=C/CO[C@@H]1O[C@H](CO[C@@H]2OC[C@](O)(CO)[C@H]2O)[C@@H](O)[C@H](O)[C@H]1O
inactive: all assays above

CC(C)(OC1OC(CO)C(O)C(O)C1O)C1CCC(O)(CO)C2CC(=O)C(C)(O)C2C1 (stereo not given)
inactive: all assays above

O=C(O)c1cc(C(F)(F)F)ccc1N1CC[C@H](OCc2ccccn2)C1
inactive: all assays above

Cn1cc(Nc2cnccc2C(=O)O)c2cccnc21
inactive: all assays above

CC(=O)O[C@H]1C[C@@]2(C)[C@@H](CC[C@H]3[C@@]4(C)C=CC(=O)[C@@H](C)[C@@H]4[C@H](OC(C)=O)C(=O)[C@@]32C)/C1=C(\CCC=C(C)C)C(=O)O
inactive: all assays above

COc1ccc(C2(O)c3ccccc3NC(=O)C2OC)cc1 (stereo not given)
inactive: all assays above

CC12CC(c3ccoc3)OC(=O)C1CCC1(C)C2CCC(O)C1(C)O (stereo not given)
inactive: all assays above

CC1(C)C=Cc2c(ccc3c2[N+]([O-])=C2C3(O)CC34NC(=O)C5(CCCN5C3=O)CC4C2(C)C)O1 (stereo not given)
inactive: all assays above

C=C(CC/C=C(\C)C(=O)O)C1(O)CC=C(C)CC1 (stereo not given)
inactive: all assays above

C[C@H]1/C=C/C=C/C=C/C=C/C=C/[C@@H](O)[C@H](C(=O)O)[C@H](O)C[C@H](O)CCC[C@H](O)C[C@H](O)C[C@H](O)[C@@H](C)C(=O)O[C@@H]1C
inactive: all assays above

C=CC(C)(CCC=C(C)C)O[C@@H]1O[C@H](CO)[C@@H](O)[C@H](O)[C@H]1O (stereo not given in full)
inactive: all assays above

O=C(O)Cc1cn([C@@H]2O[C@H](CO)[C@@H](O)[C@H](O)[C@H]2O[C@@H]2O[C@H](CO)[C@@H](O)[C@H](O)[C@H]2O)c2ccccc12
inactive: all assays above

CC1(C)CC[C@]2(C(=O)O)CC[C@]3(C)C(=CCC4[C@@]5(C)C[C@H](O)[C@H](O[C@@H]6O[C@H](CO)[C@@H](O)[C@H](O)[C@H]6O)[C@@](C)(CO)C5[C@H](O)C[C@]43C)[C@@H]2C1 (stereo not given in full)
inactive: all assays above

CC1(C(=O)O)CCCC2(C)C3CC4C5CC3(CCC12)CC45C (stereo not given)
inactive: all assays above

COc1ccnc(CCc2nc3ncccc3[nH]2)c1
inactive: all assays above

COc1cc(/C=C/C(=O)O)ccc1O[C@@H]1O[C@H](CO)[C@@H](O)[C@H](O)[C@H]1O[C@@H]1OC[C@](O)(CO)[C@H]1O
inactive: all assays above

COc1cc(C(CO)CO[C@@H]2O[C@H](CO)[C@@H](O)[C@H](O)[C@H]2O)ccc1O (stereo not given in full)
inactive: all assays above

O=C(/C=C/c1ccc(O)cc1)OCC1OC(O)C(OC2OC(CO)C(O)C(O)C2O)C(O)C1O (stereo not given)
inactive: all assays above

COc1cc(/C=C/C(=O)OC[C@H]2O[C@@H](OC3CC(C)=C(C(=O)O)C(C)(C)C3)[C@H](O)[C@@H](O)[C@@H]2O)cc(OC)c1O (stereo not given in full)
inactive: all assays above

C=C1C(O)CC2C(C(=O)O)=COC(OC3OC(CO)C(O)C(O)C3OC(=O)/C=C\c3ccc(O)cc3)C12 (stereo not given)
inactive: all assays above
